Bioassay records: PubChem BioAssay, National Center for Advancing Translational Sciences (NCATS)
NPC1 promoter act – activators of NPC1 promoter; Huh7 NPC1 promoter luciferase reporter, 24 h; 320,000 compounds, 2.4% hits; Potency, µM (titrated, usually from 9.22 µM), for the others: at the highest dose activation, hits mostly activators; further: % of control where 0% means no effect; nearly all actives have a fitted effect of over 60% in size
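Huh7 reporter cells (NPC1 promoter driving luciferase) are dosed with compound for 24 h at 37 °C, 5% CO2; luciferase detection reagent is then added and luminescence measured after 10 min at ambient temperature.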
ELG1 genotoxic – genotoxicity induction in ELG1-luciferase HEK293T cells | 330,000 compounds, 1.3% hits | Potency, µM (titrated, usually from 46 µM), for the others: at the top dose activity change, positive = activation, actives largely listed as activators | HEK293T ELG1-luciferase reporter, luminescence, 16 h; further: % of control where 0% means no effect; nearly all actives have a fitted effect of over 60% in size
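Step 1: seed 2,000 HEK293T ELG1-luciferase cells per well. Step 2: add compound or DMSO, incubate 16 hr at 37 °C. Step 3: ONE-Glo, 30 min at room temperature, read luminescence.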
FLuc counter – counter-screen for miR-21 project: firefly luciferase inhibitors or activators; AID 588342; 360,000 compounds, 6.9% hits; Potency, µM (titrated, usually from 57.5 µM), for inactives: top-dose activity change, negative = inhibition, usual class: inhibitors; P08659; purified FLuc, Km substrates, luminescence inhibition;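 further: plate controls were vehicle for no effect and reference inhibitor for full effect; nearly all actives have a fitted effect of over 55% in size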
Target sequence (P08659 whole entry, looked up): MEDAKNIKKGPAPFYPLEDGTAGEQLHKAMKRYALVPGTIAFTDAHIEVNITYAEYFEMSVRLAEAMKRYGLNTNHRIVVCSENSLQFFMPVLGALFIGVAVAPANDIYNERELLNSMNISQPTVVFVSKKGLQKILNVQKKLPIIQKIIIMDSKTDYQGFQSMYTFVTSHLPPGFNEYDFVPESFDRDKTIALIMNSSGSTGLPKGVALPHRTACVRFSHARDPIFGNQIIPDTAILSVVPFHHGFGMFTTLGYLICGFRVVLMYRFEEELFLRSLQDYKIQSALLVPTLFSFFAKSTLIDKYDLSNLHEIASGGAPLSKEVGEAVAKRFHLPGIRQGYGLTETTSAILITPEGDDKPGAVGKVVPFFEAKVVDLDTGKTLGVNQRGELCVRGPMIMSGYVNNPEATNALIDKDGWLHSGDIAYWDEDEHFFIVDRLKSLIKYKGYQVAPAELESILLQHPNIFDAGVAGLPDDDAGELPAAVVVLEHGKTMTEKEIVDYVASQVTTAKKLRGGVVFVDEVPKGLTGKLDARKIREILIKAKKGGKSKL
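Biochemical qHTS of compounds, final roughly 60 µM downward over six points, against 10 nM purified firefly luciferase using Km concentrations of substrates (10 uM D-luciferin, 10 uM ATP) in Tris acetate pH 7.5 buffer; luminescence output.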
SMN2 splice up – increases expression of the SMN2 splice variant. HEK293 SMN2-luciferase splicing reporter, luminescence, 30-36 h. Potency, µM (doses to about 46.1 µM), without a hit: at the highest dose activity change, positive = activation, most hits filed as activators. 210,000 compounds, 2.8% hits; further: % of control where 0% means no effect; nearly all actives have a fitted effect of over 55% in size
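HEK293 cells carry an SMN2 […]–luciferase reporter in which exon 7 inclusion puts luciferase in frame. Cells were plated 10-12 h before compound addition, then incubated 30-36 h at 37C. ONE-Glo luminescence was read; sodium butyrate at 4.5 mM final served as control.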
Rab9 promoter act – activators of Rab9 promoter. Huh7 Rab9 promoter-luciferase reporter, luminescence, 24 h. Potency, µM (titrated, usually from 9.22 µM), without a hit: at the top dose activation, negative = inhibition, most hits filed as activators. 320,000 compounds, 2.8% hits; further: % of control where 0% means no effect; nearly all actives have a fitted effect of over 60% in size
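Stable Rab9-luc Huh7, 1500 cells/well, 2 h settle; cmpd in DMSO, 24 h, 37 °C/5% CO2; luciferase reagent 10 min RT; luminescence.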
Luc counter – blocks Kinase-Glo luciferase, a counter-screen artifact; 200,000 compounds, 0.28% hits; Potency, µM (top dose mostly 38.3 µM), inactives show at the top dose activity change, negative = inhibition, hits mostly inhibitors; Q27757; Kinase-Glo luciferase, ATP luminescence, 8 min; further: on the % scale 0 is the no-effect control and ±100 the full control effect; nearly all actives have a fitted effect of over 60% in size
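Recombinant Kinase-Glo luciferase, 10 uM ATP (linear range), luciferin; imidazole pH 7.2 / KCl / MgCl2 / Tween / BSA buffer; 8 min RT; luminescence.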
* = called active by the depositor; ? = inconclusive; . = no result given. In the library only some 7.4% were active in any assay of this set; here they are far more common. The call rests on the fitted dose curve; in most records, active means well fitted curve in the direction sought with a large enough effect; inconclusive means small, poorly fitted or top-dose-only effect, or another doubt; inactive means no such curve, though single readings can be large; an effect the other way counts as inactive or inconclusive. Potency means the concentration at half of the fitted maximal effect.

SMILES	NPC1 promoter act	ELG1 genotoxic	FLuc counter	SMN2 splice up	Rab9 promoter act	Luc counter
Cc1ccc(C)c(N2CCN(C(=O)c3cc(S(=O)(=O)N4CCCC4)c[nH]3)CC2)c1	.	.	-2%	.	.	.
O=[N+]([O-])c1cccc(/C=N/N2CCN(c3ccccn3)CC2)c1	?	17%	?	.	3.2µM*	.
O=C(CSc1nccc(=O)[nH]1)c1cc2ccccc2o1	-4%	10%	15µM*	.	4%	.
Clc1c(CSc2nc3ccccc3o2)nc2ccccn12	1.6µM*	2.6µM*	1.9µM*	14µM*	2µM*	-2%
CCOc1ncccc1C(=O)Nc1ccc(F)c(F)c1	-1%	-5%	-6%	2%	7%	1%
O=C(Nc1cccc(S(=O)(=O)Nc2ccc(Cl)cc2)c1)c1cc2c(s1)CCCC2	-3%	-7%	15µM*	-68%	1%	5%
Cc1cccc(NC(=O)c2ccc3c(c2)CCN3S(C)(=O)=O)c1	?	?	15µM*	.	?	.
CCOc1ccccc1CNc1ncnc2onc(-c3ccc(F)cc3)c12	.	.	-10%	.	.	.
CCCCOC(=O)c1ccc(NC(=O)/C(C#N)=C/c2ccc(-c3ccccc3)o2)cc1	.	.	-3%	-1%	.	.
COC(=O)[C@H](Cc1ccccc1)NC(=O)c1ccc2ccccc2n1	0%	3%	6.7µM*	.	2%	.
CCCSc1nnc(NC(=O)Nc2ccc(C)cc2)s1	2%	-3%	0%	.	-2%	.
CC1CCc2sc(C(=O)NCc3ccc(F)cc3)cc2C1 (stereo not drawn)	0%	6%	?	-8%	18%	-2%
O=C(Cc1ccccc1)Nc1nc(=O)c2ccccc2s1	-2%	4%	5%	1%	.	-3%
Cc1ccc(C)c(OCc2cc(C(=O)N3CCN(c4ccccc4)CC3)no2)c1	2.8µM*	30%	19µM*	.	4µM*	.
O=C(OCc1ccc([N+](=O)[O-])cc1)c1ccc2ccccc2n1	0%	3%	-13%	.	-2%	.
O=C(NCCc1ccccc1)c1cc(S(=O)(=O)N2CCCCC2)c[nH]1	.	.	-6%	.	.	.
COc1ccc(C(=O)c2ccccc2)c(O)c1	2%	?	?	-18%	-3%	3%
Cc1cnc(C(=O)Nc2ccc(C(C)C)cc2)cn1	3.5µM*	?	8.5µM*	10µM*	1.3µM*	-2%
O=C(O)c1cccc(-n2c(/C=C/c3ccccc3)nc3ccccc3c2=O)c1	-6%	2%	?	.	1%	.
COc1ccccc1NC(=O)c1ccc2nc(C)sc2c1	4µM*	7%	?	.	?	.
CN1CCN(c2ccc(NC(=O)CSc3ccccc3)cc2F)CC1	1.8µM*	2.1µM*	11µM*	11µM*	1.4µM*	-1%
CCc1ccc(NC(=O)N(Cc2c[nH]c3ccccc23)C2CCCCCC2)cc1	.	.	-7%	5µM*	.	.
COc1cccc(NC(=O)c2ccc3snnc3c2)c1	?	16%	19µM*	?	?	-12%
NNC(=O)c1cccc(O)c1	-6%	3%	3%	2%	-5%	3%
c1ccc(OCc2nnc(-c3ccccc3)o2)cc1	?	?	17µM*	13µM*	4µM*	0%
SMILES	NPC1 promoter act	ELG1 genotoxic	FLuc counter	SMN2 splice up	Rab9 promoter act	Luc counter
O=C(O)/C=C\C(=O)Nc1ccccc1C#Cc1ccc(Br)cc1	-1%	13%	27µM*	-5%	16%	2%
CCc1cccc(NC(=O)c2coc(=O)c3ccccc23)c1	.	.	11µM*	12%	.	.
CN(CC1CCCN(CCc2ccc(F)cc2)C1)C(=O)CCC(N)=O (stereo not drawn)	-2%	-2%	5%	.	0%	.
N#Cc1cccc(NC(=O)CSc2nnc(C3CC3)n2C2CC2)c1	-3%	0%	2%	.	-11%	.
O=S(=O)(c1ccccc1)c1nc(-c2ccccc2F)oc1N1CCOCC1	.	.	-15%	1%	.	.
COc1ccc(-n2ncc3c2ncn2nc(Cc4ccccc4)nc32)cc1	.	.	-12%	-10%	.	.
CCOc1ccc2c(c1)c(=O)c(C(=O)c1ccc(CC)cc1)cn2CC(=O)Nc1ccccc1OC	.	.	-4%	-6%	.	.
Cc1ccc2c(CNCc3ccco3)cc(=O)oc2c1	?	?	24µM*	13µM*	?	2%
CC1=NOC(=O)/C1=C/c1ccc(-c2ccc(Cl)cc2)o1	-3%	-13%	8.5µM*	-16%	-4%	13%
Cc1c(NC(=O)C(C)OC(=O)CCc2c[nH]c3ccccc23)c(=O)n(-c2ccccc2)n1C (stereo not drawn)	-3%	-4%	0%	.	-2%	.
CCN(CC)c1ccc(C2Nc3cccc4cccc(c34)N2)c(O)c1	?	10%	17µM*	0%	?	3%
